Laboratory results as given in PubChem BioAssay (NCI).
Where “and” joins values, the source holds several entries; their conditions need not be identical. Identical values can stand only once. About 83,000 compounds went through this panel and 20% of them were active in at least one assay; those are over-represented in the sample as a whole.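 Note: values are percent growth. 100 is the growth of untreated cells, values between 100 and 0 indicate rising inhibition; between -100 and 0 indicates cell death.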 Calls of active or inactive are those of the source. Rule for the calls: active = growth percent below 10; inactive = the rest.

Assays:
Assay in all cases: NCI-60 one-dose screen, 48 h (100 = growth as untreated, 0 = no growth, -100 = all killed)
Details in all cases: 10 µM unless noted
SK-MEL-2 melanoma = test system: SK-MEL-2 melanoma
EKVX NSCLC = test system: EKVX NSCLC
SN12C renal = test system: SN12C renal
UO-31 renal = test system: UO-31 renal
TK-10 renal = test system: TK-10 renal
ACHN renal = test system: ACHN renal
CAKI-1 renal = test system: CAKI-1 renal
A498 renal = test system: A498 renal
CCRF-CEM leukemia = test system: CCRF-CEM leukemia
MOLT-4 leukemia = test system: MOLT-4 leukemia

Measured: growth

Cc1ccc(C(=O)Nc2ccc(CN3CCN(C)CC3)c(C(F)(F)F)c2)cc1C#Cc1cnc(N)cc1C#N
active: SK-MEL-2 melanoma -43% | EKVX NSCLC -36.8% | SN12C renal -52.9% | UO-31 renal -55.7% | ACHN renal -85.7% | CAKI-1 renal -48% | A498 renal -37% | CCRF-CEM leukemia -8.11% | MOLT-4 leukemia -54.7%
inactive: TK-10 renal 14.7%

O=C(CN1C(=O)S/C(=C\C(Cl)=C\c2ccccc2)C1=O)NCCCn1ccnc1
active: ACHN renal 5.51% | CCRF-CEM leukemia 5.11% | MOLT-4 leukemia 6.18%
inactive: SK-MEL-2 melanoma 38.2% | EKVX NSCLC 41.2% | SN12C renal 26.1% | UO-31 renal 48.7% | TK-10 renal 36.2% | CAKI-1 renal 50.5% | A498 renal 95.7%

COc1ccc(C(=O)c2ccc(OC)c(OC)c2OC)cc1
inactive: SK-MEL-2 melanoma 17.6% and 57.5% | EKVX NSCLC 48.1% and 39% | SN12C renal 56.1% and 43.4% | UO-31 renal 41.8% and 24.1% | TK-10 renal 34.4% and 54.2% | ACHN renal 42.5% and 53.8% | CAKI-1 renal 14.4% and 21% | CCRF-CEM leukemia 37.3% | MOLT-4 leukemia 41.5% and 36.8%
active: A498 renal 4.87% and -9.47%

Cc1cnc(C(=O)NNc2nc3sc4c(c3c(=O)[nH]2)C(C)CCC4)cn1 (stereo unspecified)
inactive: SK-MEL-2 melanoma 24.7% | EKVX NSCLC 23.5% | SN12C renal 26% | TK-10 renal 33.5% | ACHN renal 11.8% | A498 renal 33.9% | CCRF-CEM leukemia 11.8% | MOLT-4 leukemia 15.7%
active: UO-31 renal 4.88% | CAKI-1 renal 6.98%

Cc1ccc2[nH]c(=S)[nH]c(=O)c2c1
inactive: SK-MEL-2 melanoma 111% | EKVX NSCLC 104% | SN12C renal 99.9% | UO-31 renal 92.4% | TK-10 renal 85.4% | ACHN renal 101% | CAKI-1 renal 89.7% | A498 renal 94.8% | CCRF-CEM leukemia 98.8% | MOLT-4 leukemia 93.3%

Cc1nn(-c2nc(-c3cc4ccccc4oc3=O)cs2)c(C)c1N=Nc1ccccc1
inactive: SK-MEL-2 melanoma 113% | EKVX NSCLC 99.8% | SN12C renal 103% | UO-31 renal 79.3% | TK-10 renal 112% | ACHN renal 108% | CAKI-1 renal 89.2% | A498 renal 100% | CCRF-CEM leukemia 105%

Nc1nc(N)c2c(n1)NC(c1ccc(Cl)cc1)CC(c1cccc(Nc3ccncc3)c1)=N2 (stereo unspecified)
inactive: SK-MEL-2 melanoma 76.3% | EKVX NSCLC 62.1% | SN12C renal 53% | UO-31 renal 90.6% | TK-10 renal 113% | ACHN renal 73.5% | CAKI-1 renal 73.7% | A498 renal 81.1% | CCRF-CEM leukemia 32.7% | MOLT-4 leukemia 38.1%

COc1cc(C=O)ccc1Oc1ccc([N+](=O)[O-])cc1[N+](=O)[O-]
inactive: SK-MEL-2 melanoma 96.9% | EKVX NSCLC 105% | SN12C renal 99.8% | UO-31 renal 83.3% | TK-10 renal 106% | ACHN renal 106% | CAKI-1 renal 107% | A498 renal 95.2% | CCRF-CEM leukemia 82.9%

Nc1ccc(-c2nc3ccc4[nH]ncc4c3c3c2CCCC3)cc1F
active: SK-MEL-2 melanoma 6.74% | UO-31 renal -4.24% | CAKI-1 renal 7.39% | A498 renal -0.345%
inactive: EKVX NSCLC 33.5% | SN12C renal 27.3% | TK-10 renal 22.1% | ACHN renal 11.6% | CCRF-CEM leukemia 20.5%

O=C1OCC2=C1C(c1cccc(C(F)(F)F)c1)c1cc3c(cc1N2CCO)OCCO3 (stereo unspecified)
inactive: SK-MEL-2 melanoma 26.1% | EKVX NSCLC 49.1% | SN12C renal 46% | UO-31 renal 47.4% | TK-10 renal 54.4% | ACHN renal 33.7% | CAKI-1 renal 30.5% | A498 renal 16% | MOLT-4 leukemia 16.8%
active: CCRF-CEM leukemia 9.36%

C=C(c1ccc(C(=O)O)cc1)c1cc2c(cc1C)C(C)(C)CCC2(C)C
inactive: SK-MEL-2 melanoma 47.7% and 56.2% | EKVX NSCLC 57.5% and 56.7% | SN12C renal 87.5% and 77.5% | UO-31 renal 71.3% and 66.9% | TK-10 renal 89.8% | ACHN renal 74.1% and 57.5% | CAKI-1 renal 70.4% and 82.1% | A498 renal 133% and 110% | CCRF-CEM leukemia 60.4% and 90% | MOLT-4 leukemia 71.2% and 79.4%

COc1ccc2c(c1)CCNC21C(=O)Nc2c(Br)cc(Br)cc21 (stereo unspecified)
inactive: SK-MEL-2 melanoma 106% | EKVX NSCLC 78.7% | SN12C renal 92.5% | UO-31 renal 62.1% | TK-10 renal 106% | ACHN renal 93.7% | CAKI-1 renal 82.8% | A498 renal 67% | CCRF-CEM leukemia 113%

O=C1/C(=C/c2ccc(F)c(F)c2)CN(C(=O)C(Cl)Cl)C/C1=C\c1ccc(F)c(F)c1
active: SK-MEL-2 melanoma -53.4% | EKVX NSCLC -93.7% | SN12C renal -75.3% | UO-31 renal -97.9% | TK-10 renal -94.6% | ACHN renal -100% | CAKI-1 renal -92.1% | A498 renal -96.8% | CCRF-CEM leukemia -3.13% | MOLT-4 leukemia -21%
